# FMDV inh: foot and mouth disease virus antiviral activity | FMDV antiviral cell-based qHTS | Potency, µM (series often up to 57.9 µM), for inactives: at the highest dose activity change, negative = inhibition, most hits filed as inhibitors | 1.2% of 410,000 active | AID 1159524; calls by dose curve; tested in HEK293T cells; note: read-out not given here; nearly all actives have a fitted effect of over 45% in size
# Vaccinia mCherry: inhibitors of vaccinia virus infection (mCherry reporter signal); Vaccinia virus mCherry reporter infection, fluorescence; Potency, µM (highest dose often 36.5 µM), inactives show top-dose activity change, negative = inhibition, hits mostly inhibitors; 0.63% of 310,000 active; calls by dose curve; tested in A549 cells; note: nearly all actives have a fitted effect of over 35% in size
# HCV inh: blocks hepatitis C virus. AID 651820. 3.4% of 340,000 active. Potency, µM (doses to about 41.8 µM), without a hit: at the highest dose activity change, negative = inhibition, usual class: inhibitors. Huh7.5.1 HCVcc-Cre infection, luciferase reporter, 44 h; active = well fitted inhibition curve with a large enough effect; inconclusive = small, poorly fitted or top-dose-only effect, or another doubt; inactive = no such curve, though single readings can be large or run the other way
#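 Luciferase read-out (15 sec integration) after a 15 min room-temperature substrate step quantifies HCVcc-Cre infection. Cells, 1,000 per well, had compound added 4 h post-plating, then virus at ~0.5 moi, and were cultured 44 h.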
# MARV entry inh: inhibitors of Marburg virus binding or cell entry; Marburg virus pseudotyped entry inhibition, cell reporter; Potency, µM (series often up to 37.8 µM), for inactives: at the top dose activity change, negative = inhibition, most hits filed as inhibitors; 1.8% of 300,000 active; calls by dose curve; tested in HEK293 cells
# LASV entry inh: blocks Lassa virus binding to or entry into cells; Potency, µM (series often up to 37.9 µM), for inactives: top-dose activity change, negative = inhibition, hits mostly inhibitors; 1.2% of 300,000 active; AID 540256; Lassa virus pseudotype entry inhibition, cell reporter; calls by dose curve; tested in HEK293 cells; note: nearly all actives have a fitted effect of over 50% in size
# Vaccinia Venus: inhibitors of vaccinia virus (Venus reporter) | Vaccinia virus Venus reporter expression, fluorescence | Potency, µM (doses to about 36.5 µM), for the others: at the top dose activity change, negative = inhibition, hits mostly inhibitors | 0.46% of 330,000 active; calls by dose curve; tested in A549 cells; note: nearly all actives have a fitted effect of over 30% in size
# * hit, by the source's call; i = inactive; ? = inconclusive; . = no result shown; ! = not active in a repeat; [ ] = remark or other dose. The list is not random: actives were taken first. Their share in the collection is about 5.3%. % is set by controls: 0 for no effect and ±100 for the full control effect; potency is the fitted concentration of half-maximal effect.
SMILES,FMDV inh,Vaccinia mCherry,HCV inh,MARV entry inh,LASV entry inh,Vaccinia Venus
Fc1ccccc1-c1nc(-c2ccccc2)oc1NC1CCCCC1,.,.,.,4%[14.2 µM],-31%[14.3 µM],.
CCc1cc(C(=O)OC)c(NC(=O)CCCC(=O)O)s1,-8%,.,27%,26%,11%,-10%
Cn1c(=O)c2c(-c3ccccc3Cl)n(-c3cc(Cl)ccc3O)cc2n(C)c1=O,17%,-13%,.,?,?,-13%
COc1ccc(NC(=O)c2cc(C3CCCCN3S(=O)(=O)c3ccccc3)on2)c(C)c1 (stereo not given),0%,31%,.,.,.,-9%
O=C(NCCN1CCN(c2ccccc2)CC1)Nc1cccc(Br)c1,-18%,-22%,14µM*,-28%[46.1 µM],8%[46.1 µM],-18%
O=C(O)c1ccc(-c2nc(-c3ccccc3)c(-c3ccccc3)[nH]2)cc1,-9%,i,13%,14%,?,-7%
CNC(=O)Oc1cccc(-c2cn3cc(Cl)ccc3n2)c1,-90%,-21%,?,2.8µM*,?,-16%
COc1ccc(NC(=O)/C=C/c2cc(Br)ccc2OC)cc1,-2%,.,?,12%,-5%,-16%
O=C(NCc1cccnc1)c1cc(Sc2ccc(F)cc2F)nc2ccccc12,?,-19%,10µM*,11µM*,?,-24%
FC(F)Oc1ccc(NC(=S)Nn2cnnc2)cc1,-18%,.,5µM*,.,.,.
Cc1cnc(C)c(-c2cc(F)cc3c2OC(CNC(=O)Cc2c(C)noc2C)C3)n1 (stereo not given),-2%,i,.,.,.,-14%
Cc1ccc(-n2ncc(C(=O)NCc3ccccc3)c2C2CCN(C(=O)OC(C)(C)C)CC2)cc1,0%,-10%,.,.,?,-12%
COc1ccccc1CN(C)C(=O)CN1CCN(S(=O)(=O)c2ccc3c(c2)OCCCO3)CC1,-5%,.,-10%,.,.,.
Cc1cccc(N2CCN(CC(=O)NCc3ccccc3)CC2)c1C,-18%,.,-18%,.,.,.
O=C(COc1ccc(/C=N/NC(=O)CSCc2ccc([N+](=O)[O-])cc2)cc1)NCc1ccco1,?,-2%,?,11µM*,?,-25%
Oc1c(CN2CCCCC2)cc(COCc2ccccc2)c2cccnc12,-28%,2.5µM*,10µM*,?,2.2µM*,?
CCCCC(=O)N1CCN(c2nc3ccc(Cl)cc3s2)CC1,3%,-14%,7.9µM*,?,-7%[46.1 µM],-6%
CCOc1ccc(NC(=O)c2cc3ccccc3cc2OC)cc1,69%,-22%,10µM*,?,?,?
Cc1nc2cc(NS(=O)(=O)c3c(C)c(C)cc(C)c3C)ccc2s1,-22%,?,2.8µM*,-27%,-7%,?
Cc1cc(/C=C2/SC(=S)N(c3ccc([N+](=O)[O-])cc3)C2=O)c(C)n1-c1cccnc1,?,.,2.5µM*,-26%,-19%,.
CCN(CC)S(=O)(=O)c1cc(NC(=O)Cc2ccc(S(=O)(=O)N3CCOCC3)s2)ccc1Cl,32µM*,.,10µM*,.,.,.
COc1ccc(Br)cc1/C=C/C(=O)c1ccc(NC(C)=O)cc1,10µM*,4.5µM*,?,?,4µM*,5.6µM*
Cc1ccc(C)c(CN2C(=O)N(c3cc(Cl)ccc3C)S(=O)(=O)c3ccccc32)c1,0%,-4%,.,.,-2%[46.1 µM],0%
CCOc1cc(/C=C2\C(=O)ON=C2C)ccc1OCc1ccccc1,28µM*,-14%,-3%,?,8%,-5%
CCC(Cn1nnc2ccccc2c1=O)NC(=O)Nc1cc(C)cc(C)c1 (stereo not given),7%,-5%,.,0%[46.1 µM],-24%[46.1 µM],-11%
SMILES,FMDV inh,Vaccinia mCherry,HCV inh,MARV entry inh,LASV entry inh,Vaccinia Venus
COc1ccc(CCC(=O)N/N=C/c2ccc3c(c2)OCO3)cc1,41%,-21%,16%,8%,0.1µM*,-14%
O=C(c1ccc(-c2cccc(C(F)(F)F)c2)o1)N1CCCCCCC1,-5%,-6%,5%[8.37 µM],-24%,-2%,-20%
COc1cc(CCC(=O)Nc2ccc(Cl)c(C(F)(F)F)c2)cc(OC)c1OC,-6%,i,?,?,-5%,-13%
COc1ccc(/C=N/NC(=O)CCn2cnc(-c3ccccc3)c2-c2ccccc2)cc1,?,.,9%,18µM*,2.3µM*,.
C/C(=C\CO)CCO,.,.,.,2%[14.2 µM],.,.
Cc1nc2sccn2c(=O)c1S(=O)(=O)Nc1cc(C(F)(F)F)ccc1Cl,24%,-7%,.,.,8%[46.1 µM],-22%
CC(=O)C1=C(c2ccc(Cl)c(Cl)c2)N(C(C)=O)n2cnnc2S1,?,?,.,.,?,-26%[7.34 µM]
c1ccc(COc2ncnc3c2ncn3CCCN2CCN(Cc3cccc4ccccc34)CC2)cc1,28µM*,10µM*,.,.,.,11µM*
COc1ccc(-c2nc(C)ncc2N=Nc2ccccc2)cc1,-14%,.,32µM*,-15%,2%,-2%
O=C(Nc1cccn(Cc2c(Cl)cccc2Cl)c1=O)c1ccc(Cl)cc1Cl,?,.,11µM*,-28%,-26%,.
COc1cccc(/C=C2\CCc3ccccc3C2=O)c1,-66%,i,-3%,.,.,-14%
CC1CCN(CC(=O)Nc2cccc(C(=O)Nc3cccc(C(F)(F)F)c3)c2)CC1,-13%,-2%,22µM*,8.9µM*,?,?
CCc1ccn2cc(-c3cc(-c4ccccc4)no3)nc2c1,3.2µM*,.,10µM*,.,.,.
Cc1cc2c(cc(C(=O)OCC(=O)NCc3cccs3)n2C(C)C)o1,.,-22%,?,?,9.2µM*,-24%
O=C(NCCc1ccc(Cl)cc1)c1ccc(CS(=O)(=O)Cc2ccc(Cl)cc2)o1,1%,-14%,.,.,12%[46.1 µM],-14%
Cc1ccc2c(c1)/C(=C/c1ccccc1)C(=O)N2,-28%,-8%,-20%,?,10µM*,-17%
Cc1cc(C)cc(NS(=O)(=O)c2c(C)nc3scc(C)n3c2=O)c1,48%,-19%,.,?,18%[46.1 µM],-8%
Cc1ccc(S(=O)(=O)N2CCC(C(=O)Nc3cc(C(F)(F)F)ccc3N3CCOCC3)CC2)cc1C,-18%,-11%,?,?,-1%,-6%
Cc1cccc(-c2nnc(SCc3cc(=O)c4cccc(Cl)c4[nH]3)n2C)c1,25µM*,-28%,.,.,-20%[46.1 µM],-24%
CCCCCC(=O)N1C[C@@H](O)[C@H](n2cc(-c3ccc(F)cc3)nn2)C[C@H]1c1ccc(OC)cc1,.,.,.,.,11%[46.1 µM],.
COC(=O)c1c(SCC(=O)Nc2cccc(C(F)(F)F)c2)[nH]c2ccccc2c1=O,-19%,?,.,.,-10%[46.1 µM],-28%
CC1=CC(=O)C=CC1=Nc1ccc(N(C)C)cc1,3%,?,.,.,.,?
